“And” between values parts separate entries of the source, which are not always exact repeats. Equal values may be shown once. For part of these data: Measured potencies and affinities stand elsewhere. The source made the active and inactive calls. Unless noted, how the calls were made is not given here.
Legend:
[1] = blockers of polyQ-driven CASP3 activation – cell-based (AID 1583); conditions: polyglutamine-induced caspase-3 activation, cell assay; stronger effect = higher value;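 tested at 10 µM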
[2] = yeast 75Q aggregation reduction – 75Q-TubU reporter (AID 1593); conditions: Yeast 75Q polyglutamine aggregation reporter
[3] = restoration of touch response, mutant HTT neurons – whole organism, C. elegans mechanosensory neurons, N-terminal huntingtin (AID 1599); conditions: C. elegans polyQ-huntingtin mechanosensory neurons, stronger effect = higher value
[4] = blockers of cytochrome c efflux from mitochondria – biochemical, purified mitochondria (AID 1603); conditions: stronger effect = lower value;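 further: mouse liver mitochondria challenged with calcium chloride; signal normalized to the plate average as 100%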
[5] = polyglutamine aggregate formation blockers (AID 1604); conditions: polyglutamine-induced protein aggregation inhibition assay; stronger effect = higher value; tested at 2.5 µM
[6] = glutamate transport activators, MN-1 cells, MN-1 cell line (AID 1612); conditions: MN-1 motor neuron cells, stronger effect = higher value;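 further: tested at 1 µM final; 0% = mean of DMSO vehicle wells on each plate; positive means more glutamate uptake than control and negative means less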
[7] = GFP-Q80 aggregate reduction, neuronal-like cells, cell-based, NGF-treated PC12, GFPQ80 (AID 1614); conditions: PC12 NGF-treated GFP-polyQ80 inclusion reduction;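 further: lower means fewer inclusions and 0 means no inclusions at all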
[8] = 75Q-TubH aggregate inhibition, S. cerevisiae, yeast (AID 1616); conditions: S. cerevisiae 75Q-TubH polyglutamine aggregation suppression; stronger effect = higher value
[9] = P. berghei load reduction in hepatocytes – cell-based, HepG2, luciferase luminescence, HepG2 viability, primary screen (AID 624349; in the data active means parasite load remaining mostly below about 12%, no sharp cut-off; inactive means mostly above about 10%;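 further: 100% = mean of DMSO negative control wells on the same plate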); conditions: P. berghei liver stage in HepG2, luciferase luminescence, concentration not given here; parasite load remaining: stronger effect = lower value; viability: measured here: HepG2 viability without parasites
[10] = biological target: 6-phosphogluconate dehydrogenase, decarboxylating (Homo sapiens) (UniProt P52209); assay: inhibition of human phosphogluconate dehydrogenase – biochemical, recombinant enzyme, NADPH absorbance, primary screen (AID 1159550;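 active means at least 20% inhibition of 6-phosphogluconate dehydrogenase activity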); conditions: recombinant 6PGD, NADPH absorbance 341 nm; at 10 µM; stronger effect = higher value
[11] = EMT-state selective cytotoxicity in co-culture – imaging, PC-3E GFP, TEM4-18 mCherry, primary screen (AID 1345086;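 active means compounds killing one labelled cell type while sparing the other, by normalised counts and ratio limits, not self-fluorescent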;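 on all read-outs here: cells exposed to compound for 72 h before imaging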;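 on red/green cell ratio (normalised): normalised mesenchymal count divided by normalised epithelial count so high means epithelial killing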); conditions: PC-3E GFP / TEM4-18 mCherry co-culture, imaging cell counts, at 1 µM; for red/green cell ratio (normalised): actives lie on both sides, counts scaled to control wells, 1 = unselective
[12] = viability loss with induced miR-34 in A549 – imaging, A549 dox-inducible miR-34, nuclei and caspase counts, primary screen (AID 1347080;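 active means compounds whose cell count with miR-34 switched on is under 0.7 times the count with it off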); conditions: A549 miR-34 inducible, Hoechst nuclei count, 48 h
[13] = MELAS cybrid and Rieske KO viability enhancers – cell-based, MELAS cybrids, Rieske KO mouse fibroblasts, CellTiter-Glo, primary screen (AID 1508586;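 active means mean z-score across replicates of 1.96 or higher in either the MELAS or the Rieske mutant cell line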;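 further: z relative to plate mean and SD of compound and empty wells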); conditions: low glucose
[14] = biological target: Mitogen-activated protein kinase 7 (Homo sapiens) (UniProt Q13164); assay: Gal4-ERK5 driven luciferase induction – cell-based, HTS, primary screen (AID 1508626;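 active means luciferase signal above three times the same-plate solvent-only control wells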;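 further: luciferase driven by Gal4-ERK5 fusion binding five Gal4 sites before minimal TATA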); conditions: HeLa Gal4-ERK5 transactivation, 18 h, at 5 µM, stronger effect = higher value
[15] = compounds altering circadian rhythm period length – cell-based, LOPAC library, luminescence reporter (AID 2774); conditions: circadian reporter cells, at 7 µM, actives lie on both sides;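 further: values are relative to mean of DMSO wells on each plate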
[16] = test system: Hepatitis C virus NS3 helicase; assay: blockers of NS3h binding to ssDNA – biochemical, fluorescence polarization, LOPAC1280 library, primary screen (AID 687035; in the data active means inhibition above about 37%); conditions: Purified HCV NS3 helicase, Cy5-dT15 ssDNA binding fluorescence polarization; stronger effect = higher value; concentration not given here
[17] = compounds altering Cy5-DNA-NS3h complex signal – biochemical, LOPAC1280, artefact control for HCV NS3 helicase inhibitor project (AID 687037); conditions: Cy5-DNA-NS3h complex fluorescence interference counterscreen
[18] = blockers of cellular phospholipid synthesis – cell-based, LOPAC library, screen 4, primary screen (AID 1347384); conditions: animal cells, phospholipid biosynthesis inhibition screen; at 10 µM
[19] = galactose survival enhancers in mitochondrial complex I cybrids – cell-based, galactose medium, ATP luminescence, primary screen (AID 1645843;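 active means z-score of at least 1.8 in each of two replicates, scored against plate mean and spread of sample wells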;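 further: positive z means more ATP and so rescue of galactose-driven cybrid death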); conditions: complex I mutant cybrid cells, 72 h, stronger effect = higher value
[20] = measured here: epithelial PC-3E GFP cell survival
[21] = measured here: mesenchymal TEM4-18 mCherry cell survival
[22] = stronger effect = lower value, cell number ratio, induced over uninduced
[23] = measured here: relative caspase fold change +Dox/-Dox
[24] = measured here: total cells with miR-34 induction, stronger effect = lower value
[25] = measured here: total cells without miR-34 induction
[26] = MELAS cybrid survival, CellTiter-Glo 48 h, stronger effect = higher value
[27] = Rieske KO mouse fibroblast survival, CellTiter-Glo 72 h

Mitogen-activated protein kinase 7 (Homo sapiens), sequence (Q13164 whole entry, looked up, the tested form may be a part): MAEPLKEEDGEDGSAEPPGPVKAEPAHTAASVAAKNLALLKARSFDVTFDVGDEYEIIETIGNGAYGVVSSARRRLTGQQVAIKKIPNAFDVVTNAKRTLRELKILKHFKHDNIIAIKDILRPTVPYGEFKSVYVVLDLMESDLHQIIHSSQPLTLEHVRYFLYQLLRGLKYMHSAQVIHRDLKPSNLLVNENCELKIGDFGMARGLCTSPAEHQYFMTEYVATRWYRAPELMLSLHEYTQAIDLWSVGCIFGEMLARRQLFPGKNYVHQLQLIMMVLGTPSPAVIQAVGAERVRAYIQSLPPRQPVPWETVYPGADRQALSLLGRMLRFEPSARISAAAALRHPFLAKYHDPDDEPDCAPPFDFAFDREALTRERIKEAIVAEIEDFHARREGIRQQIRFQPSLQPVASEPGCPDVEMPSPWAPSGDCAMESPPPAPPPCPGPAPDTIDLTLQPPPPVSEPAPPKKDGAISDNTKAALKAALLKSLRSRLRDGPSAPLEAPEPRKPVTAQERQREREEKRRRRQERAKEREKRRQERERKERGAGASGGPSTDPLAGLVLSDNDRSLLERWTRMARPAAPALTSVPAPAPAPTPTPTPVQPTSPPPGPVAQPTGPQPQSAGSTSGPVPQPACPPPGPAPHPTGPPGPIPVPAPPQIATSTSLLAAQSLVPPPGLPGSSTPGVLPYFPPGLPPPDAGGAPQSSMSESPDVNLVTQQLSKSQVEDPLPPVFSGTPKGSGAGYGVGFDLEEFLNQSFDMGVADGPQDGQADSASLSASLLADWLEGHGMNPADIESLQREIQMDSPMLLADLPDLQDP
6-phosphogluconate dehydrogenase, decarboxylating (Homo sapiens), sequence (P52209 whole entry, looked up): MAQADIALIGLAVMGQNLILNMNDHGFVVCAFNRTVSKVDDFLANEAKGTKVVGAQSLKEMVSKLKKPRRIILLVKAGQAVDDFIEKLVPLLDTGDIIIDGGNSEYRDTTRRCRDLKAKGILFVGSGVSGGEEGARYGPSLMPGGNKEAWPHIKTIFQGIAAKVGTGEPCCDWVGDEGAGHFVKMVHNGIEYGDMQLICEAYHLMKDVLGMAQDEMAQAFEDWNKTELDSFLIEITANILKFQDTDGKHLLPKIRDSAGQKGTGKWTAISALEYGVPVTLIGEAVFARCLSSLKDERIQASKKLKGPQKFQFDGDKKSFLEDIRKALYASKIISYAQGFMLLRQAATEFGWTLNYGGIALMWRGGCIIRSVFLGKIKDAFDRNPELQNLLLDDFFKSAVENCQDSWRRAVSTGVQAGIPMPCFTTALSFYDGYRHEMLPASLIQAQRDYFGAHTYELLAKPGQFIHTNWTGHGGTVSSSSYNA

For `C[N+](C)(C)CC(O)CC(=O)O` (stereo not drawn), the inhibition [1] was 0.15%, the score [2] was 1.34 and the rescue above control [3] was -5.96. It also gave a cytochrome c release ratio [4] of 0.99, an inhibition of aggregation [5] of 88.8% and a glutamate uptake change [6] of -5.62%. The inclusion score [7] was 2, the aggregation suppression score [8] was 1.39 and the parasite load remaining [9] was 33.4% (inactive). The viability [9] was 63.9%, the inhibition [10] was -11.2% (inactive) and the red/green cell ratio (normalised) [11] was 0.84 (inactive). The normalised cell number [11, 20] was 0.96, the normalised cell number [11, 21] was 0.81 and the fold change [12, 22] was 0.835 (inactive). For the same compound, the fold change [12, 23] was 0.677, the cell count [12, 24] was 6370 and the cell count [12, 25] was 7640. For the same compound, the z-score [13, 26] was -0.35 (inactive), the z-score [13, 27] was -0.217 and the luciferase signal [14] was 24 AU (inactive).
`Cc1cc(C(C)(C)CC(C)(C)C)ccc1OCCOCC[N+](C)(C)Cc1ccccc1` gave an inhibition [1] of -7.8%, a score [2] of -0.1 and a rescue above control [3] of 0. For the same compound, the cytochrome c release ratio [4] was 6.77, the inhibition of aggregation [5] was 63.9% and the glutamate uptake change [6] was 10.8%. For the same compound, the aggregation suppression score [8] was -0.0187, the parasite load remaining [9] was 26.8% (inactive) and 101% (inactive) and 11.6% (inactive) and the viability [9] was 87.1% and 82% and 145%. The inhibition [10] was 18.8% (inactive), the red/green cell ratio (normalised) [11] was 1.11 (inactive) and the normalised cell number [11, 20] was 0.89. For the same compound, the normalised cell number [11, 21] was 0.98, the fold change [12, 22] was 0.811 (inactive) and 0.9 (inactive) and the fold change [12, 23] was 1.18 and 1.77. For the same compound, the cell count [12, 24] was 1940 and 8590, the cell count [12, 25] was 2400 and 9540 and the z-score [13, 26] was -1.41. The z-score [13, 27] was 2.46 and the luciferase signal [14] was 116 AU (inactive).
`CN1CCc2c(c3ccccc3n2Cc2ccccc2)C1` gave an inhibition [1] of 13.5%, a score [2] of 1.36 and a rescue above control [3] of -5.3. For the same compound, the cytochrome c release ratio [4] was 1.12, the inhibition of aggregation [5] was 26.7% and the glutamate uptake change [6] was -0.3%. For the same compound, the aggregation suppression score [8] was 1.16, the parasite load remaining [9] was 52.3% (inactive) and 141% (inactive) and 69.3% (inactive) and the viability [9] was 99% and 73.4% and 70.8%. The inhibition [10] was 10.8% (inactive), the red/green cell ratio (normalised) [11] was 0.9 (inactive) and the normalised cell number [11, 20] was 0.92. The normalised cell number [11, 21] was 0.82, the fold change [12, 22] was 0.847 (inactive) and the fold change [12, 23] was 1.16. For the same compound, the cell count [12, 24] was 8940, the cell count [12, 25] was 10600 and the z-score [13, 26] was 0.038 (inactive). It also gave a z-score [13, 27] of 0.0579.
With `CN[C@H](CC(=O)O)C(=O)O` the inhibition [1] was 0.95%, the score [2] was 1.4 and the rescue above control [3] was -9. It also gave a cytochrome c release ratio [4] of 0.78, an inhibition of aggregation [5] of 80.3% and a glutamate uptake change [6] of -1.67%. For the same compound, the inclusion score [7] was 2, the aggregation suppression score [8] was 1.66 and the period change [15] was -0.09 h (inactive). For the same compound, the parasite load remaining [9] was 161% (inactive), the viability [9] was 83.1% and the inhibition [16] was -2% (inactive). The fluorescence ratio (interference) [17] was 1 (inactive), the inhibition [10] was 6.3% (inactive) and the red/green cell ratio (normalised) [11] was 1.02 (inactive). The normalised cell number [11, 20] was 1.12, the normalised cell number [11, 21] was 1.15 and the fold change [12, 22] was 1.06 (inactive). It also gave a fold change [12, 23] of 0.738, a cell count [12, 24] of 10900 and a cell count [12, 25] of 10300. For the same compound, the outcome [18] was “inactive”, the luciferase signal [14] was 56 AU (inactive) and the z-score [19] was 0.495 (inactive).
For `NC(=O)CC[C@H](N)C(=O)O`, the period change [15] was -0.065 h (inactive), the inhibition [16] was -3% (inactive) and the fluorescence ratio (interference) [17] was 1 (inactive). For the same compound, the inhibition [10] was -0.19% (inactive), the red/green cell ratio (normalised) [11] was 0.89 (inactive) and 1.18 (inactive) and the normalised cell number [11, 20] was 1.22 and 0.97. The normalised cell number [11, 21] was 1.08 and 1.13, the fold change [12, 22] was 0.981 (inactive) and 0.937 (inactive) and the fold change [12, 23] was 0.852 and 0.867. The cell count [12, 24] was 10400 and 8420, the cell count [12, 25] was 10600 and 8990 and the outcome [18] was “inactive”. For the same compound, the luciferase signal [14] was 40 AU (inactive) and the z-score [19] was 0.01 (inactive).
In the case of `COc1ccc(-c2cc(=O)c3c(OC)c(OC)c(OC)c(OC)c3o2)cc1`, the inhibition [10] is reported as -8.06% (inactive), the red/green cell ratio (normalised) [11] is reported as 1.11 (inactive) and the normalised cell number [11, 20] is reported as 1.14. The normalised cell number [11, 21] was 1.26, the fold change [12, 22] was 0.921 (inactive) and the fold change [12, 23] was 0.924. The cell count [12, 24] was 6760, the cell count [12, 25] was 7340 and the z-score [13, 26] was -0.525 (inactive). For the same compound, the z-score [13, 27] was 0.0182 and the luciferase signal [14] was 100 AU (inactive).
For `NCCCCN=C(N)N`, the period change [15] was 0.06 h (inactive), the parasite load remaining [9] was 166% (inactive) and the viability [9] was 87.2%. The inhibition [16] was 1% (inactive), the fluorescence ratio (interference) [17] was 1 (inactive) and the inhibition [10] was -2.27% (inactive). For the same compound, the red/green cell ratio (normalised) [11] was 0.84 (inactive), the normalised cell number [11, 20] was 1.01 and the normalised cell number [11, 21] was 0.85. The fold change [12, 22] was 1.06 (inactive), the fold change [12, 23] was 2.32 and the cell count [12, 24] was 10300. The cell count [12, 25] was 9670, the outcome [18] was “inactive” and the luciferase signal [14] was 64 AU (inactive). For the same compound, the z-score [19] was 0.245 (inactive).
For `O=C(O)c1cc2cc(F)ccc2[nH]1`, the period change [15] was 0.04 h (inactive), the inhibition [16] was -2% (inactive) and the fluorescence ratio (interference) [17] was 1 (inactive). For the same compound, the inhibition [10] was 0.201% (inactive), the red/green cell ratio (normalised) [11] was 0.92 (inactive) and the normalised cell number [11, 20] was 0.97. The normalised cell number [11, 21] was 0.89, the fold change [12, 22] was 0.936 (inactive) and the fold change [12, 23] was 1.52. For the same compound, the cell count [12, 24] was 9030, the cell count [12, 25] was 9650 and the outcome [18] was “inactive”. The luciferase signal [14] was 24 AU (inactive) and the z-score [19] was 1.04 (inactive).
`NCCCS(=O)(=O)O` gave an inhibition [1] of -8.14%, a score [2] of 1.19 and a rescue above control [3] of -7.13. The cytochrome c release ratio [4] was 1.17, the inhibition of aggregation [5] was 80.3% and the glutamate uptake change [6] was 3.02%. The inclusion score [7] was 2, the aggregation suppression score [8] was 1.7 and the period change [15] was 0.415 h (inactive). For the same compound, the parasite load remaining [9] was 106% (inactive), the viability [9] was 72.2% and the inhibition [16] was -1% (inactive). The fluorescence ratio (interference) [17] was 1 (inactive), the inhibition [10] was 6.14% (inactive) and the red/green cell ratio (normalised) [11] was 0.83 (inactive). The normalised cell number [11, 20] was 1.23, the normalised cell number [11, 21] was 1.02 and the fold change [12, 22] was 0.922 (inactive). The fold change [12, 23] was 2.79, the cell count [12, 24] was 6500 and the cell count [12, 25] was 7050. The outcome [18] was “inactive”, the luciferase signal [14] was 56 AU (inactive) and the z-score [19] was 0.265 (inactive).
In the case of `CC(CN(C)C)CN1c2ccccc2Sc2ccccc21` (stereo not drawn), the inhibition [1] is reported as -4.15%, the score [2] is reported as 1.25 and the rescue above control [3] is reported as 0. It also gave a cytochrome c release ratio [4] of 1.2, an inhibition of aggregation [5] of 52.6% and a glutamate uptake change [6] of -15.4%. For the same compound, the aggregation suppression score [8] was 1.08, the parasite load remaining [9] was 56% (inactive) and 101% (inactive) and 20% (inactive) and the viability [9] was 86.7% and 71.6% and 86.5%. The inhibition [10] was 3.47% (inactive), the red/green cell ratio (normalised) [11] was 0.95 (inactive) and the normalised cell number [11, 20] was 1.1. For the same compound, the normalised cell number [11, 21] was 1.05, the fold change [12, 22] was 0.881 (inactive) and 0.895 (inactive) and the fold change [12, 23] was 1.1 and 2.21. The cell count [12, 24] was 7480 and 9410, the cell count [12, 25] was 8490 and 10500 and the z-score [13, 26] was 0.461 (inactive). For the same compound, the z-score [13, 27] was -0.196 and the luciferase signal [14] was 76 AU (inactive).

Reference: PubChem BioAssay
